Our source for the growth values is PubChem BioAssay (NCI).

This is part of a sample that, as a whole, favours compounds with a hit. Of some 83,000 tested, about 20% had one in any assay.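 Note: values are percent growth. 100 is the growth of untreated cells, values between 100 and 0 indicate rising inhibition; between -100 and 0 indicates cell death.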 Values without a mark were called inactive. The source made the active and inactive calls. How the source made its calls: active means growth percent below 10; inactive means the rest.

What all share (experiment): NCI-60 one-dose screen, 48 h (100 = growth as untreated, 0 = no growth, -100 = all killed)
Common to all, as to conditions: 10 µM unless noted

The test system of assay [1] is SK-MEL-2 melanoma.
For assay [2], the system named is EKVX NSCLC.
Assay [3] relates to SN12C renal.
Assay [4] deals with UO-31 renal.
Assay [5] has as its system TK-10 renal.
Assay [6] relates to ACHN renal.
Assay [7] has as its system CAKI-1 renal.
In assay [8] the test system is A498 renal.
The subject of assay [9] is CCRF-CEM leukemia.
Assay [10] deals with MOLT-4 leukemia.

`COC(=O)CCCCCn1c2ccccc2c2c3c(c4c5ccccc5[nH]c4c21)C(=O)N(O)C3=O`: the growth in assay [1] is 77.3%; in [2], 75.3%; in assay [3] it was 37.8%; in [4] it was 11.8%; in assay [5] it was 74.4%; in assay [6], -18.5% (active). For the same compound, the growth in assay [7] was -16.8% (active); in assay [8], 62%; in [9], 11.4%; in assay [10], -15.6% (active).

With `O=c1[nH]c2c3ccncc3cc(-c3cccc(Cl)c3)c2c2cnccc12`, the growth in [1] is 64.1%; in assay [2], 74.8%; in assay [3] it was 57.1%; in [4] it was 30.6%; in [5], 0.334% (active); in [6], 17.2%. Moreover, the growth in [7] was 63.3%; in assay [8], 50.2%; in assay [9], 56.4%; in assay [10] it was 76.9%.

As to `Cn1cc(-c2nc(-c3c[nH]c4ncccc34)cs2)c2ccccc21`, the growth in assay [1] was 87%; in [2], 22.7%; in [3], 90%; in assay [4] it was 62.4%; in assay [5] it was 56.9%; in [6], 88.9%. In addition, the growth in assay [7] was 79.1%; in assay [8], 81.5%; in assay [9], 75.5%; in assay [10], 77.8%.

With `Cc1ccc(Sc2sc(-c3ccccc3)nc2[P+](c2ccccc2)(c2ccccc2)c2ccccc2)cc1`, the growth in assay [1] was -37.8% (active); in assay [2], 5.57% (active); in [3], 6% (active); in [4], -39.1% (active); in assay [5], 14.7%; in assay [6], 6.46% (active). Moreover, the growth in assay [7] was -14.2% (active); in assay [8] it was -43.5% (active); in assay [9], 7.63% (active); in assay [10] it was -48.2% (active).

As to `COC(=O)[C@]12CC[C@@H](C)[C@H](C)[C@@H]1C1=CC[C@@H]3[C@@]4(C)CC(=O)[C@H](OC(=O)c5ccco5)[C@@]5(C)COC(=C45)C[C@@]3(C)[C@]1(C)CC2`, the growth is 8.78% (active) in [1]; 35.6% in assay [2]; 36% in assay [3]; 29.3% in assay [4]; 38.5% in [5]; 25.9% in assay [6]. Moreover, the growth is 28.7% in assay [7], 13.1% in assay [8], 25.1% in assay [9] and 24.4% in assay [10].

For `CC1(C)C(=O)CC[C@]2(C)[C@H]3C(=O)C=C4[C@@H]5C[C@@](C)(C(=O)NCCNCCN)CC[C@]5(C)CC[C@@]4(C)[C@]3(C)CC[C@@H]12`, the growth in assay [1] was 121%; in assay [2], 105%; in assay [3], 86%; in [4], 76.8%; in assay [5] it was 147%; in [6], 104%. Besides, the growth in assay [7] is 92.5%; in assay [8] it was 101%; in assay [9], 75.9%; in [10] it was 82.5%.

As to `CC(C)C[C@@H](NC(=O)[C@@H](Cc1ccccc1)NC(=O)c1cnccn1)B1O[C@H]2[C@H](O)[C@@H](C(=O)NCCCC[C@@H]3NC(=O)[C@@H](Cc4ccccc4)NC(=O)[C@H](CC(=O)O)NC(=O)CNC(=O)[C@H](CCCN=C(N)N)NC3=O)O[C@@H](CN)[C@H]2O1`, the growth in assay [1] was -38.5% (active); in assay [2], -12.6% (active); in [3] it was -29.5% (active); in assay [4] it was -16.4% (active); in assay [5], -79.1% (active); in assay [6], -8.22% (active). For the same compound, the growth in assay [7] is -44.2% (active); in [8], -94.5% (active); in assay [9], 6.17% (active); in assay [10] it was 0.435% (active).

On to `COc1cccc(-c2nn(-c3ccccc3)cc2-c2ccnc(NCCCN)c2)c1`, for which the growth is 26.3% in [1]; 66.7% in [2]; 50.9% in [3]; 51.6% in [4]; 72.2% in [5]; 82.7% in [6]. For the same compound, the growth in assay [7] is 83.5%; in assay [8], 42.3%; in assay [9], 29.3%; in assay [10], 22.9%.

As for `N#CCCCCCn1c2ccccc2c2c3c(c4c5ccccc5n(CCCCCC#N)c4c21)C(=O)N(O)C3=O`, the growth in [1] was 85%; in assay [2], 95%; in assay [3], 79.8%; in assay [4], 58.2%; in assay [5], 95.3%; in assay [6] it was 83.8%. The growth is 0.852% (active) in assay [7], 107% in [8], 74.5% in assay [9] and 73.8% in [10].

Take `O=S(=O)(NCCNc1cc(-c2cn(-c3ccccc3)nc2-c2cccc(O)c2)ccn1)c1ccc(Cl)cc1`: the growth in [1] was 34.9%; in assay [2] it was 52.1%; in assay [3] it was 39.4%; in [4], 23%; in assay [5], 50.5%; in assay [6] it was 28.5%. For the same compound, the growth in assay [7] was 41%; in [8], 34.9%; in assay [9], 9.05% (active); in assay [10] it was 8.1% (active).

For `N#C/C(=C\c1ccc(-c2ccc(F)cc2)o1)c1nc(-c2ccco2)cs1`, the growth in [1] is 108%; in assay [2], 40.2%; in [3], 101%; in assay [4], 69.8%; in [5], 64.2%; in [6], 98.1%. In addition, the growth was 92% in assay [7], 107% in [8], 84.2% in assay [9] and 91.6% in assay [10].

Regarding `CCN1CCN(C(=O)[C@]23CCC(C)(C)C[C@H]2C2=CC[C@@H]4[C@@]5(C)CC/C(=N/O)C(C)(C)[C@@H]5CC[C@@]4(C)[C@]2(C)CC3)CC1`, the growth is 95.6% in [1]; 58.4% in assay [2]; 16.2% in assay [3]; 37% in assay [4]; 136% in [5]; 28.4% in assay [6]. Also, the growth in assay [7] was 54.3%; in [8], 85.2%; in assay [9], 38.3%; in assay [10] it was 31%.

For `CC(=O)n1c(/C(C#N)=C/c2ccc(N(C)C)cc2)cc2ccccc21`, the growth in assay [1] is 47.9%; in assay [2], 36.8%; in assay [3], 42.9%; in assay [4] it was 52.6%; in assay [5], 91.3%; in [6] it was 47.5%. The growth in [7] is 37.7%; in assay [8], 2.85% (active); in [9], 21.1%; in [10], 33.1%.
